Records with an inconclusive call do not appear. Unmarked numbers belong to inactive results. Calls follow the shape of the dose curve; as a rule, active = well fitted cell-killing curve with a large enough effect in the repeat runs; inconclusive = weak or mixed curves, or effect the other way; inactive = no such curve, though single readings can be large or run the other way.
Experiment: qHTS assay to identify small molecule agonists of the estrogen receptor alpha (ER-alpha) signaling pathway in the presence of an antagonist - cell viability counter screen (AID 1259386);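 also: cells exposed to compounds for 22 h at 37 °C before the viability read; nearly all actives have a fitted effect of over 30% in size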
Details: VM7Luc4E2 viability, CellTiter-Fluor fluorescence, 22 h; series mostly up to 92.4 µM; activity change, negative = cytotoxicity: at the top concentration
From the text: National Center for Advancing Translational Sciences [NCATS]
NIH Chemical Genomics Center [NCGC]
U.S. Environmental Protection Agency [EPA]
National Institutes of Environmental Health Sciences [NIEHS]
National Toxicology Program [NTP]
U.S. Food and Drug Administration [FDA]
Estrogen receptor (ER), a member of nuclear hormone receptor plays an important role in development, metabolic homeostasis and reproduction. Two subtypes of ER, ER-alpha and ER-beta, have similar expression patterns with some uniqueness in both types. Endocrine disrupting chemicals (EDCs) and their interactions with steroid hormone receptors like ER causes disruption of normal endocrine function. Therefore, it is important to understand the effect of environmental chemicals in ER signaling pathway. For identifying ER agonists, VM7Luc4E2 cell line has been used in the current assay.
VM7Luc4E2 cell line (provided by Denison MS, University of California) endogenously expresses full-length ER-alpha and is stably transfected with a plasmid containing four estrogen responsive elements (ERE) upstream of a luciferase reporter gene. This current screening for measuring luciferase reporter gene activity using VM7Luc4E2 cells against Tox21 10K library collection is a confirmation study on agonist mode screening in presence of ER-antagonist (ICI-182,780) at 10.0nM final concentration. The cytotoxicity of the compounds was tested in parallel by measuring the cell viability using CellTiter-Fluor assay system (Promega, Madison, WI) in the same wells.
Tox21 Assay Protocol Summary:
VM7Luc4E2 cells were cultured in phenol red free assay medium containing 10% charcoal stripped FBS for 5 days prior to the assay. The cells were dispensed at 4,000 cells in 4uL of assay medium per well into white wall/solid-bottom 1536-well plates (Corning Life Sciences, Corning, NY) using a Multidrop Combi (Thermo Fisher Scientific Inc., Waltham, MA) dispenser. After the assay plates were incubated at 37C and 5% CO2 for 24hr, 1uL of 10.0nM (final concentration) ICI-182,780 or assay buffer was added using two separate tips of Flying Reagent Dispenser (FRD, Aurora Discovery, San Diego, CA). Then 23nL of compounds dissolved in DMSO at 15 concentrations and positive controls or DMSO only was transferred to the assay plates by a Pintool station (Wako, San Diego, CA). The assay plates were incubated at 37C and 5% CO2 for 22hr. After 21hr incubation at 37C, 1uL/well CellTiter-Fluor reagent (Promega Corporation, Madison, WI) was added to each well using FRD and after 1hr incubation at 37C and 5% CO2, the fluorescence signal was measured on ViewLux plate reader (PerkinElmer, Shelton, CT).
% is scaled to controls: 0 for no effect and ±100 for the full control effect.

Going from CCCCCCCCCCCCCC(=O)OC to CCCCCCCCCCCCOC(C)=O, the “activity change, negative = cytotoxicity” value rises from -8.75% to -4.37%.

First: C=CCOCC(O)CCl (stereo not given)
Second: C=CC(C)(O)CC/C=C(\C)CC (stereo not given)
The “activity change, negative = cytotoxicity” value of the first is higher: 2.27% for the first, 0.702% for the second.

First: COC(OC)C(C)c1ccccc1 (stereo not given)
Second: CC(C)COC(=O)/C=C/c1ccccc1
The “activity change, negative = cytotoxicity” value of the first is lower: -0.622% for the first, 1.28% for the second.

First: O=C1c2ccccc2-c2ccccc21
Second: Oc1ccccc1Cc1ccccc1O
The “activity change, negative = cytotoxicity” value of the first is higher: 7.6% for the first, -0.526% for the second.

Going from CCCCC(=O)N(C)C to CCCCCCCCC(=O)OCC, the “activity change, negative = cytotoxicity” value rises from -7.64% to 0.198%.

Compared with CCCCOC(=O)C(=O)OCCCC, CCCCC(CC)C(=O)OC(C)C (stereo not given) is higher in “activity change, negative = cytotoxicity” value: 2.17% for the first, 2.61% for the second.

Going from O=S(=O)(O)CCO to NC(=O)NNC(N)=O, the “activity change, negative = cytotoxicity” value falls from 0.641% to 0.19%.

First: O=S1(=O)CCCC1
Second: CC1(N)CCC(C(C)(C)N)CC1 (stereo not given)
The “activity change, negative = cytotoxicity” value of the first is higher: 1.08% for the first, -7.9% for the second.

Going from CCCOCCOCCOCCO to CCCCC[Si](OCC)(OCC)OCC, the “activity change, negative = cytotoxicity” value rises from -0.235% to 2.78%.

Going from O=C(O)c1c(Cl)ccc(Cl)c1Cl to CC(=O)Nc1ccc(C)cc1, the “activity change, negative = cytotoxicity” value rises from 0.725% to 3.09%.

Going from CCCCC(CC)COC(=O)c1ccccc1 (stereo not given) to O=C(O)/C=C/c1ccccc1, the “activity change, negative = cytotoxicity” value falls from 1.04% to -24.9%.

Going from Nc1ccnc(=O)[nH]1 to CC(=O)/C=C/c1ccco1, the “activity change, negative = cytotoxicity” value falls from 3.53% to 1.33%.

First: C=C[Si](C)(C)O[Si](C)(C)C=C
Second: C/C=C(\C)C(=O)OCC/C=C\CC
The “activity change, negative = cytotoxicity” value of the first is lower: -0.438% for the first, 1.68% for the second.

Going from CC(Cl)COP(=O)(OCC(C)Cl)OCC(C)Cl (stereo not given) to CC(C)CCCCCCOC(=O)C1CCCCC1C(=O)OCCCCCCC(C)C (stereo not given), the “activity change, negative = cytotoxicity” value rises from -0.13% to 0.57%.

First: CNC(=O)NC
Second: COc1cc(C=O)ccc1OC(=O)C(C)C
The “activity change, negative = cytotoxicity” value of the first is higher: 7.04% for the first, 1.7% for the second.

First: COCC(=O)Nc1c(I)c(C(=O)NCC(O)CO)c(I)c(C(=O)N(C)CC(O)CO)c1I (stereo not given)
Second: CO/N=C(/C(=O)N[C@@H]1C(=O)N2C(C(=O)O)=C(Cn3nnc(C)n3)CS[C@H]12)c1csc(N)n1
The “activity change, negative = cytotoxicity” value of the first is lower: -6.46% [at 42.5 µM] for the first, 0.59% [at 42.5 µM] for the second.

Compared with Cc1nc([N+](=O)[O-])cn1-c1ccc([N+](=O)[O-])cc1, Cc1cccc(Nc2ccncc2S(=O)(=O)NC(=O)NC(C)C)c1 is higher in “activity change, negative = cytotoxicity” value: -0.358% [at 42.5 µM] for the first, 1.24% [at 42.5 µM] for the second.

Compared with CN[C@@H]1[C@@H](O)[C@@H](O[C@@H]2[C@H](O)[C@H](O[C@H]3OC(CN)=CC[C@H]3N)[C@@H](N)C[C@H]2N)OCC1(C)O (stereo not given in full), CC(=O)OC[C@H]1O[C@@H](OC(C)=O)[C@H](OC(C)=O)[C@@H]1OC(C)=O is higher in “activity change, negative = cytotoxicity” value: 1.79% [at 42.5 µM] for the first, 2.31% [at 42.5 µM] for the second.

Going from O=C(O)c1ccccc1C(=O)Nc1ccc(S(=O)(=O)Nc2nccs2)cc1 to NC(=O)C1(N2CCCCC2)CCN(CCCC(=O)c2ccc(F)cc2)CC1, the “activity change, negative = cytotoxicity” value falls from -2.93% [at 42.5 µM] to -8.24% [at 42.5 µM].

For CCNC(=O)/C=C/c1cccc(Br)c1, the “activity change, negative = cytotoxicity” value was 1.72% [at 42.5 µM].

For BrC/C=C/CBr, the activity change, negative = cytotoxicity was 2.04% [at 19 µM].

— PubChem BioAssay (Tox21)
